This is an account of results in PubChem BioAssay (NCATS).

Records with an inconclusive call do not appear. Entries that show only a call come without a potency. The source made the active and inactive calls. Calls come from the whole dose curve; as a rule, active = well fitted curve in the direction sought with a large enough effect; inconclusive = small, poorly fitted or top-dose-only effect, or another doubt; inactive = no such curve, though single readings can be large; an effect the other way counts as inactive or inconclusive.

In assay [1] the target is Aldehyde dehydrogenase, mitochondrial (Homo sapiens) (UniProt P05091). Kind of assay: qHTS for Inhibitors of the Aldehyde Dehydrogenase Family (ALDH2) Primary screen (AID 2061308). Note: nearly all actives have a fitted effect of over 55% in size.
In assay [2] the target is Retinaldehyde dehydrogenase 3 (Homo sapiens) (UniProt P47895). Kind of assay: qHTS for Inhibitors of the Aldehyde Dehydrogenase Family (ALDH1A3) Primary screen (AID 2061315). (In general: In qHTS, concentration-response curves come from the screen itself.)

Turning to `O=C(c1ccccc1)N1CCN(c2nc(-c3cccs3)nc3ccccc23)CC1`, the Potency entry in assay [1] and in assay [2] was “inactive” in each case.

For the compound `CCCc1cc(F)c(S(=O)(=O)N2CCN(S(=O)(=O)c3ccc4c(c3)OCCO4)CC2)cc1F`, the Potency result in assay [1] and in assay [2] was “inactive” each time.

As for `C#CCCC(=O)Nc1sc2c(c1-c1nc3ccccc3s1)CCNC2`, the Potency entry in assay [1] and in assay [2] was “inactive” throughout.

Regarding `c1ccc2c(Nc3ccn[nH]3)nc(-c3ccncc3)nc2c1`, the Potency result in assay [1] and in assay [2] was “inactive” each time.

In the case of `O=C(OCC#CCSc1nnc(-c2cccc3ccccc23)o1)c1sccc1Cl`, the Potency entry in assay [1] and in assay [2] was “inactive” in each case.

For `COc1ccc(-c2nc3ccccc3s2)cc1OC`, the Potency entry in assay [1] and in assay [2] was “inactive” throughout.

On to `O=C(O)c1ccc2c(c1)C(=O)N([C@H](Cc1ccc(Cl)cc1)C(=O)O)C2=O`, for which the Potency entry in assay [1] and in assay [2] was “inactive” each time.

With `Cc1ccc(C[C@H](C(=O)O)N2C(=O)c3ccc(C(=O)O)cc3C2=O)c(C)c1`, the Potency result in assay [1] and in assay [2] was “inactive” in each case.

Regarding `CCOc1ccccc1-c1nnc2n1N=C(c1ccccc1OC)CS2`, the Potency result in assay [1] and in assay [2] was “inactive” throughout.

Take `Cc1cn(-c2cccc(NC(=O)c3ccc(C)c(Nc4nccc(-c5cccnc5)n4)c3)c2)cn1`: the Potency entry in assay [1] and in assay [2] was “inactive” each time.

In the case of `O=S(=O)(Nc1ccccc1)c1ccc(NCc2cccc(Cl)c2O)cc1`, the Potency entry in assay [1] and in assay [2] was “inactive” each time.

Take `Cc1c(P(=S)(c2ccccc2)c2ccccc2)[n+]2ccccc2n1CCCc1ccccc1`: the Potency entry in assay [1] and in assay [2] was “inactive” each time.

For the compound `CC(C)(C)OC(=O)NCCOCCOCCOc1cccc(-n2ncc3c2CCCC3NC(=O)c2ccccn2)c1` (stereo not drawn), the Potency result in assay [1] and in assay [2] was “inactive” in each case.

For the compound `CC(=O)c1ccc(N2CCN(S(=O)(=O)c3ccc4c(c3)OCC(=O)N4)CC2)cc1`, the Potency result in assay [1] and in assay [2] was “inactive” each time.

Consider `CC(C)c1cc(C(=O)N2CC[C@H](NC(=O)C3CC3)C2)n[nH]1`, for which the Potency entry in assay [1] and in assay [2] was “inactive” throughout.

Turning to `Cc1cccc(C)c1-n1c(SCC(=O)Nc2ccc(F)cc2)nnc1-c1cccc([S+](=O)([O-])N2CCCC2)c1`, the Potency result in assay [1] and in assay [2] was “inactive” each time.

On to `Cn1c2cc(Br)sc2c2cnn(Cc3ccc(F)cc3F)c(=O)c21`, for which the Potency result in assay [1] and in assay [2] was “inactive” in each case.

Take `COC(=O)c1ccc2c(c1)S(=O)(=O)NC2=O`: the Potency entry in assay [1] and in assay [2] was “inactive” throughout.

Consider `C[C@@H]1[C@H](O)[C@@H]2OC(=O)C3=C2[C@H](CCC3)[C@@]12C[C@@H](c1ccoc1)OC2=O`, for which the Potency result in assay [1] and in assay [2] was “inactive” throughout.

As to `Cc1cccc(-n2cnc3cc(C(=O)N4CCCCCC4)ccc32)c1`, the Potency result in assay [1] and in assay [2] was “inactive” each time.

As to `NC(=O)C1CCN(c2nc(-c3cccs3)cs2)CC1`, the Potency result in assay [1] and in assay [2] was “inactive” each time.

`CCc1c(C)nc2cc(-c3ccc(OC)c(OC)c3)nn2c1N1CCCC1`: the Potency entry in assay [1] and in assay [2] was “inactive” in each case.

On to `Cn1nnnc1Sc1ncnc2scc(-c3ccc(C#N)cc3)c12`, for which the Potency result in assay [1] and in assay [2] was “inactive” each time.

As for `O=C1CCCC2=C1C(c1[nH]ncc1Cl)N=C(Nc1ccccn1)N2` (stereo not drawn), the Potency entry in assay [1] and in assay [2] was “inactive” in each case.

With `Cc1ccc(OC2=NS(=O)(=O)c3ccccc32)cc1`, the Potency result in assay [1] and in assay [2] was “inactive” throughout.

`Cc1ccc(C2=NN(CC(=O)NCCc3ccccc3)C(=O)C2)cc1`: the Potency result in assay [1] and in assay [2] was “inactive” in each case.

As for `N#Cc1cccc(-c2ccc(NC(=O)c3cccs3)cn2)c1`, the Potency result in assay [1] and in assay [2] was “inactive” in each case.

For `COC1CC(O[C@H]2CC[C@]3(C)C4CC[C@@]5(C)C(=O)[C@]4(CC[C@@H]3C2)CC[C@@H]5C2=CC(=O)OC2)OC(C)C1OC1OC(COC2OC(CO)C(O)C(O)C2O)C(O)C(O)C1O` (stereo partly drawn), the Potency entry in assay [1] and in assay [2] was “inactive” in each case.

Take `CCOc1ccc(CCNC(=O)C2=C(C)OCCO2)cc1OCC`: the Potency entry in assay [1] and in assay [2] was “inactive” each time.

`CCCn1c(C)nc2c(NCCN(C(C)C)C(C)C)nc(C)nc21`: the Potency entry in assay [1] and in assay [2] was “inactive” throughout.

In the case of `Cc1cccc(CNc2ncnc3ccc(-c4cccc(C)c4)cc23)c1`, the Potency result in assay [1] and in assay [2] was “inactive” each time.

As for `CCCCN1C(=O)c2ccccc2C1=O`, the Potency entry in assay [1] and in assay [2] was “inactive” each time.

As for `CCOC(=O)c1ccc(O)c2ncc(NCC3CCCN(CCc4ccccc4)C3)cc12` (stereo not drawn), the Potency entry in assay [1] and in assay [2] was “inactive” throughout.

For `CC(C)c1ccccc1-c1nc(NCc2ccc(-c3cccnc3)cc2)c2cccn2n1`, the Potency result in assay [1] and in assay [2] was “inactive” each time.

As for `O=C(NC(NC(=S)Nc1ccc(F)c([N+](=O)[O-])c1)C(Cl)(Cl)Cl)C(c1ccccc1)c1ccccc1` (stereo not drawn), the Potency entry in assay [1] and in assay [2] was “inactive” each time.

For the compound `c1csc(CNc2ncnc3ccc(-c4ccoc4)cc23)c1`, the Potency entry in assay [1] and in assay [2] was “inactive” throughout.

Regarding `N#Cc1nc(Nc2cc(Cl)cc(Cl)c2)nc(NC2CCCC2)n1`, the Potency entry in assay [1] and in assay [2] was “inactive” in each case.

As for `Cc1ccc(OCCn2c(CCNC(=O)Cc3ccccc3)nc3ccccc32)cc1`, the Potency result in assay [1] and in assay [2] was “inactive” throughout.

Turning to `N#Cc1c(-c2ccccc2)no[n+]1[O-]`, the Potency result in assay [1] and in assay [2] was “inactive” in each case.

For the compound `CN1[C@@H]2CC[C@H]1CC(OC(=O)C(CO)c1ccccc1)C2` (stereo partly drawn), the Potency entry in assay [1] and in assay [2] was “inactive” throughout.

On to `N#Cc1nc(NCCCCO)nc(Nc2ccccc2)n1`, for which the Potency entry in assay [1] and in assay [2] was “inactive” throughout.

On to `Cc1cc(C(C#N)c2ccc(Cl)cc2)c(Cl)cc1NC(=O)c1cc(I)cc(I)c1O` (stereo not drawn), for which the Potency entry in assay [1] and in assay [2] was “inactive” each time.

As to `Cc1cc(-c2nnc3n2CCCCCCC3)c(C)n1-c1ccccc1`, the Potency result in assay [1] and in assay [2] was “inactive” throughout.

As for `CCCN(CCC)C(=O)C(CCC(=O)OCCCN1CCN(CCOC(=O)Cc2c(C)n(C(=O)c3ccc(Cl)cc3)c3ccc(OC)cc23)CC1)NC(=O)c1ccccc1` (stereo not drawn), the Potency result in assay [1] and in assay [2] was “inactive” throughout.
